“And” between values parts separate entries of the source, which are not always exact repeats. Equal entries are not always repeated. This is part of a sample that, as a whole, favours compounds with a hit. Of some 83,000 tested, about 20% had one in any assay.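 In brief: 96-well plates, 48 h treatment, single concentration, percent growth endpoint.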 The source made the active and inactive calls. The calls were made as follows: active = growth percent below 10; inactive = the rest.

32 compounds from PubChem BioAssay (NCI) can be followed below.

The test system of the assay is SF-295 CNS. Nature of the assay: NCI-60 one-dose screen, 48 h (100 = growth as untreated, 0 = no growth, -100 = all killed). To be noted: 10 µM unless noted.
Regarding `C[n+]1c(/C=C/c2ccc([N+](=O)[O-])cc2)ccc2ccccc21`, the growth was 100% (inactive).
For `c1ccc2c(c1)Nc1cc3ccccc3cc1N2`, the growth is 46.2% (inactive).
In the case of `CCOC(=O)/C(=C\c1ccc(-c2ccccc2)cc1)C(C)=O`, the growth is 102% (inactive).
Turning to `NC(N)=N/N=C/c1ccc([N+](=O)[O-])o1`, the growth is 93.4% (inactive).
Turning to `CCCCCCCCCCCCCCCC[N+](C)(CCO)Cc1cnc[nH]1` (configuration not stated), the growth is -31.7% (active).
As to `COC(=O)c1nc(=S)[nH]c(C(=O)OC)c1C(=O)c1ccc2ccccc2c1`, the growth was 98.6% (inactive).
For `CCC(=O)Sc1ccccc1C(=O)Nc1ccc(Cl)cc1` the value was 35.5% (inactive).
For `Cc1ccnc(NC(c2ccccc2)c2ccc3cccnc3c2O)c1` (configuration not stated) the value was 26% (inactive); for `CC1SC(=S)N(c2ccc(Cl)cc2)C1=O` (configuration not stated), 96% (inactive) and 98.8% (inactive); for `CCN1/C(=C\c2cc[n+](CC)c3ccccc23)C=Cc2ccccc21`, 0.16% (active).
`Cc1ccc(C(=Nc2ccccc2)N=P(c2ccccc2)(c2ccccc2)c2ccccc2)cc1`: the growth was -93.4% (active).
As for `CC(C)(C)c1ccc(O)c(C2CCCCC2)c1`, the growth is 130% (inactive).
For `Cc1ccc(NS(=O)(=O)c2ccc(C)cc2)cc1` the value was 95.5% (inactive) and 93.4% (inactive); for `O=C(O)C1C2CC3C(OC(=O)C31)C2Br` (configuration not stated), 96.9% (inactive) and 101% (inactive); for `C=CCOc1ccc(N=NC(C#N)C#N)cc1`, 92.7% (inactive).
With `CN(C)c1ccc(C(=C2C=CC(=[N+](C)C)C=C2)c2ccc(N(C)C)cc2)cc1` (tested in a mixture with another compound), the growth is -45.1% (active).
In the case of `O=C(/C=C\c1cc(Br)ccc1O)/C=C/c1cc(Br)ccc1O`, the growth is -1.61% (active).
As for `CC(C)c1ccc2nc3ccc(C(=O)NCCN4CCN(c5ccccc5)CC4)cn3c(=O)c2c1`, the growth is 23.1% (inactive).
In the case of `O=C(/C=C/C=C/c1ccccc1)c1ccco1`, the growth is 112% (inactive).
On to `CC1(C)CC([P+](c2ccccc2)(c2ccccc2)c2ccccc2)=NN1`, for which the growth was 53.2% (inactive).
Turning to `COC(=O)[C@@]12OC[C@]34[C@H]([C@@H](O)[C@@H]1O)[C@@]1(C)[C@H](O)C(=O)C=C(C)[C@@H]1C[C@H]3OC(=O)C(OC(C)=O)[C@@H]24` (some centres not stated), the growth is -53.9% (active).
As for `Cc1c2ccccc2c(C)c2c1ccc1ccccc12`, the growth is 96.9% (inactive).
To `S=C(N/N=C/c1ccccn1)Nc1ccccn1` belongs 27.1% (inactive); to `CN(C)C(=O)SC1=C(c2c(Cl)cccc2Cl)C(=O)c2ccccc21`, 103% (inactive).
Consider `CCC(CC)COC(=O)c1ccc(O)c(O)c1`, for which the growth is 90.1% (inactive).
Take `CC1=CC(O)C2CC1C2(C)C` (configuration not stated): the growth was 103% (inactive).
For `COc1cc(/C=C(/C)C[N+](=O)[O-])ccc1O` the value was 99.3% (inactive); for `NC1=CC(=O)c2ccccc2C1=O`, 69% (inactive).
To `CCN(CC)CCOc1ccc(-c2nc3cc(Cl)ccc3s2)cc1` belongs -71.5% (active).
With `CCOc1ccc(-c2nc3ccc(-c4nc5ccc(N6CCN(C)CC6)cc5[nH]4)cc3[nH]2)cc1`, the growth was -81.9% (active).
To `CNC(=O)N/N=C/c1ccc([N+](=O)[O-])o1` belongs 107% (inactive); to `N#CSCc1ccc(CSC#N)c(Cl)c1`, 102% (inactive).
